Results on nine compounds are retold here after PubChem BioAssay (NCI).

The panel holds about 83,000 compounds, 20% with a hit somewhere; the sample as a whole holds those more often.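 Testing used 96-well plates and a 48-hour single-concentration exposure. Example: -40 means 40% of the starting cells died.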 Values without a mark were called inactive. Active and inactive are the calls of the source. Rule for the calls: active = growth percent below 10; inactive = the rest.

Test in all cases: NCI-60 one-dose screen, 48 h (100 = growth as untreated, 0 = no growth, -100 = all killed)
Common to all, as to conditions: 10 µM unless noted

For experiment [1], the system named is RPMI-8226 leukemia.
Experiment [2] deals with OVCAR-8 ovarian.
In experiment [3] the test system is OVCAR-5 ovarian.
Experiment [4] has as its system OVCAR-4 ovarian.
Experiment [5] relates to SK-OV-3 ovarian.
For experiment [6], the system named is IGROV1 ovarian.
In experiment [7] the test system is OVCAR-3 ovarian.
Experiment [8] relates to HS 578T breast.
Experiment [9] has as its system NCI/ADR-RES ovarian.
For experiment [10], the system named is T-47D breast.
The subject of experiment [11] is BT-549 breast.
For experiment [12], the system named is MDA-MB-435 melanoma.
Experiment [13] relates to SW-620 colon.
In experiment [14] the test system is MCF7 breast.
Experiment [15] relates to HCT-116 colon.
Experiment [16] relates to HCC-2998 colon.
The subject of experiment [17] is KM12 colon.

Consider `COc1ccc(-c2nc(C#N)c(NCC(c3ccco3)N3CCCC3)o2)cc1` (stereo not drawn), for which the growth was 24.2% in experiment [1]; 45.1% in [2]; 69% in experiment [3]; 52.6% in [4]; 30.4% in experiment [5]; 56.5% in [6]. Besides, the growth was 22% in experiment [7]; 39.4% in experiment [8]; 10.2% in [9]; 51.6% in experiment [10]; 66.7% in experiment [11]; -23.5% (active) in experiment [12]. For the same compound, the growth in [13] is 27.3%; in experiment [14] it was 19.6%; in [15], 27%; in experiment [16] it was 67%; in [17], 33.8%.

For the compound `COc1ccc(Sc2[nH]c(C(C)=O)c3ccccc23)cc1`, the growth in [1] is 41.4%; in [2] it was 88%; in experiment [3] it was 94.1%; in experiment [4], 71.2%; in experiment [5], 19%; in [6], 83.6%. Also, the growth in [7] was 68.3%; in [8], 83.9%; in [9], 40.8%; in experiment [10] it was 56.5%; in [11], 50.1%; in [12] it was -23.4% (active). The growth is 58.6% in experiment [13]; 57.5% in experiment [14]; 65.3% in experiment [15]; 70.2% in experiment [16]; 37% in experiment [17].

As for `O=C(C[n+]1cccc2cc(Cl)ccc21)c1ccc2c(c1)CCCC2`, the growth was 7.65% (active) in [1]; 25.6% in experiment [2]; 28.3% in experiment [3]; 16.2% in experiment [4]; 16.9% in experiment [5]; 33.7% in [6]. Further, the growth in experiment [7] was 0.868% (active); in experiment [8] it was 37.5%; in experiment [9], 101%; in [10], 2.41% (active); in experiment [11], 22.2%; in experiment [12], 10.8%. Also, the growth in experiment [13] is 35.6%; in [14] it was 4.57% (active); in experiment [15], 7.99% (active); in experiment [16] it was 27.7%; in experiment [17] it was 14.7%.

Consider `CCOCc1nc2ccccc2c(=O)[nH]1`, for which the growth in [1] was 102%; in experiment [2] it was 103%; in experiment [3], 106%; in experiment [4] it was 113%; in experiment [5] it was 108%; in experiment [6] it was 96.6%. For the same compound, the growth was 109% in experiment [7]; 93.8% in [8]; 103% in [9]; 105% in experiment [10]; 106% in experiment [11]; 103% in experiment [12]. The growth was 97.1% in [13]; 94.9% in [14]; 98% in experiment [15]; 105% in [16]; 103% in experiment [17].

As to `C#C[C@@]1(O)[C@@H](CO)O[C@@H](n2cc(F)c3c(N)ncnc32)[C@@H]1O`, the growth in experiment [1] was 5.11% (active); in experiment [2], 9.54% (active); in experiment [3], 9.96% (active); in experiment [4], 4.75% (active); in [5], -7.75% (active); in experiment [6], -17.4% (active). Besides, the growth in [7] was 10.9%; in experiment [8] it was 28.4%; in [9], 4.76% (active); in [10], -13.8% (active); in experiment [11], -23.9% (active); in [12], 1.49% (active). Moreover, the growth in experiment [13] was 1.66% (active); in experiment [14], 2.03% (active); in experiment [15], 1.44% (active); in [16] it was -27.2% (active); in [17], 10.2%.

With `COC(=O)/C=C1\SC(=Nc2ccc(F)cc2)N(CCc2c[nH]c3ccccc23)C1=O`, the growth in [1] is 93.8%; in [2], 87.5%; in experiment [3], 110%; in experiment [4], 106%; in [5] it was 102%; in experiment [6] it was 98.5%. In addition, the growth was 104% in [7]; 108% in experiment [8]; 95.8% in experiment [9]; 91.3% in experiment [10]; 88.4% in experiment [11]; 114% in [12]. In addition, the growth in experiment [13] was 106%; in [14] it was 74.9%; in [15] it was 87.8%; in experiment [16], 102%; in experiment [17], 100%.

`CCCCN(CCCC)CC(CN(CC)CC)OC(=O)Nc1ccccc1` (stereo not drawn): the growth in experiment [1] is 96.7%; in experiment [2] it was 106%; in experiment [3] it was 76.7%; in experiment [4], 77.1%; in experiment [5] it was 87.4%; in experiment [6], 57%. For the same compound, the growth in experiment [7] is 108%; in experiment [8], 113%; in [9] it was 82.4%; in experiment [10], 92.2%; in experiment [11], 88.4%; in experiment [12] it was 102%. Also, the growth was 74.1% in experiment [13]; 79.4% in experiment [14]; 56.5% in [15]; 85.1% in experiment [16]; 93.9% in experiment [17].

In the case of `O=C(CCl)N1CCCc2ccccc21`, the growth was 102% in [1]; 107% in experiment [2]; 99.2% in experiment [3]; 102% in experiment [4]; 119% in experiment [5]; 106% in experiment [6]. Besides, the growth in experiment [7] was 94.9%; in [8] it was 105%; in experiment [9], 96.8%; in [10], 106%; in experiment [11], 97.1%; in experiment [12], 91.8%. Further, the growth in experiment [13] was 99%; in [14] it was 92%; in [15], 95.9%; in experiment [16], 96.6%; in experiment [17] it was 90.4%.

As to `COc1ccc2nc3c(n2c1)C(=O)C(=O)c1ccccc1-3`, the growth in [1] is -0.676% (active); in [2], 9.51% (active); in experiment [3], -79.9% (active); in experiment [4], -81.3% (active); in [5], 24.8%; in experiment [6], 0.7% (active). Further, the growth in experiment [7] is -22.8% (active); in [8], -6.35% (active); in [9], -7.37% (active); in experiment [10] it was 21.4%; in experiment [11] it was -72.3% (active); in experiment [12], -91.8% (active). Also, the growth in experiment [13] is -61.8% (active); in experiment [14], -53.1% (active); in [15] it was -2.17% (active); in experiment [16], -13.5% (active); in experiment [17], 23.1%.
